Measurements from PubChem BioAssay (NCATS).
Records with an inconclusive call do not appear. A call without a number means that no potency is given here. Active and inactive are the calls of the source. Calls come from the whole dose curve; as a rule, active = well fitted inhibition curve with a large enough effect; inconclusive = small, poorly fitted or top-dose-only effect; inactive = flat fitted curve, though single readings scatter.

Tests used:
Assay in all cases: qHTS profiling for inhibitors of Plasmodium falciparum proliferation (AID 504749); note: nearly all actives have a fitted effect of over 60% in size
Conditions in all cases: P. falciparum in erythrocytes, SYBR Green DNA, 72 h; series mostly up to 12.8 µM
Dd2 = tested on: Dd2
Method in brief: (§1)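 Readout was DNA-dye fluorescence from lysed cultures, ex 485/em 535 nm. Parasitized red cells had grown 72 h with compound; data scaled between 0.29 uM artemisinin and DMSO wells and corrected using vehicle-only plates.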

ECU = tested on: ECU
Method in brief: as §1

PC15 = tested on: PC15
Method in brief: as §1

3D7 = tested on: 3D7
Method in brief: as §1

C2A = tested on: C2A
Method in brief: as §1

CP185 = tested on: CP185
Method in brief: as §1

CP191 = tested on: CP191
Method in brief: as §1

CP194 = tested on: CP194
Method in brief: as §1

CP211 = tested on: CP211
Method in brief: as §1

CP238 = tested on: CP238
Method in brief: as §1

CP265 = tested on: CP265
Method in brief: as §1

CP266 = tested on: CP266
Method in brief: as §1

CP268 = tested on: CP268
Method in brief: as §1

CP291 = tested on: CP291
Method in brief: as §1

CP297 = tested on: CP297
Method in brief: as §1

DIV30 = tested on: DIV30
Method in brief: as §1

HB3 = tested on: HB3
Method in brief: as §1

PC26 = tested on: PC26
Method in brief: as §1

TAB113 = tested on: TAB113
Method in brief: as §1
Potency is the fitted concentration of half-maximal effect.

| Compound | Potency (Dd2) | Potency (ECU) | Potency (PC15) | Potency (3D7) | Potency (C2A) | Potency (CP185) | Potency (CP191) | Potency (CP194) | Potency (CP211) | Potency (CP238) | Potency (CP265) | Potency (CP266) | Potency (CP268) | Potency (CP291) | Potency (CP297) | Potency (DIV30) | Potency (HB3) | Potency (PC26) | Potency (TAB113) |
| --- | --- | --- | --- | --- | --- | --- | --- | --- | --- | --- | --- | --- | --- | --- | --- | --- | --- | --- | --- |
| CCC1OC(=O)CC(O)C(C)[C@@H](O[C@@H]2OC(C)[C@H](O[C@@H]3C[C@@](C)(O)C(O)C(C)O3)C(N(C)C)C2O)[C@H](CC=O)CC(C)C(=O)/C=C/C(C)=C/[C@@H]1COC1OC(C)C(O)C(OC)[C@@H]1OC (stereo partly specified) | 891 nM (active) | inactive | inactive |  |  |  |  |  |  |  |  |  |  |  |  |  |  |  |  |
| CCC1OC(=O)C(C)[C@@H](O[C@H]2C[C@@](C)(OC)C(O)C(C)O2)C(C)[C@@H](O[C@@H]2OC(C)CC(N(C)C)C2O)[C@@](C)(O)CC(C)C(=O)[C@@H](C)C(O)[C@]1(C)O (stereo partly specified) | inactive | inactive | inactive | inactive | inactive | inactive | inactive | inactive | inactive | inactive | inactive | inactive | inactive | inactive | inactive | inactive | inactive | inactive | inactive |
| CCC(C)C(=O)OC1CC(O)C=C2C=CC(C)C(CCC(O)CC(O)CC(=O)O)C21 (stereo unspecified) | inactive | inactive | inactive | inactive | inactive | inactive | inactive | inactive | inactive | inactive | inactive | inactive | inactive | inactive | inactive | inactive | inactive | inactive | inactive |
